Unmarked numbers belong to inactive results. How the calls were made is not given here.

Sequence of Pantothenate synthetase (Mycobacterium tuberculosis (strain ATCC 25618 / H37Rv)) (P9WIL5 whole entry, looked up): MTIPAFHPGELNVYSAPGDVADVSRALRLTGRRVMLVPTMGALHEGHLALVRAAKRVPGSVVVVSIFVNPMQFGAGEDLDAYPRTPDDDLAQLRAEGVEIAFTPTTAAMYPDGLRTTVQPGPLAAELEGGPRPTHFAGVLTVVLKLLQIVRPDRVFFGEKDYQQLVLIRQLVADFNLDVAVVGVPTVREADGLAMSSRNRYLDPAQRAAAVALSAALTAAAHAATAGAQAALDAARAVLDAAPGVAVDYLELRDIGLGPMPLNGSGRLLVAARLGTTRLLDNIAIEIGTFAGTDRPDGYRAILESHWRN

The assay concerns the target Pantothenate synthetase (Mycobacterium tuberculosis (strain ATCC 25618 / H37Rv)) (UniProt P9WIL5). Kind of assay: Coupled enzyme confirmation of inhibitors against recombinant Mtb PanC (AID 375).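 Further: 0% = full reaction with vehicle and 100% = no enzyme background.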 Particulars: coupled enzyme assay; at 10 µM, hits give high values.
Broadly, the inhibition is the relative decrease from the control value, in per cent. With `CCN(CC)CCCNc1oc(-c2cccc(Cl)c2)nc1C#N`, the inhibition was 0%.
The same measure for `CC(=O)NCCCCCCNC(C)=O`: 0%; for `Cc1ccc(C)c(-n2nnnc2SCC(=O)NCCC2=CCCCC2)c1`: 3%.
As for `Cc1sc2nc(SCC(=O)NCCO)n(C)c(=O)c2c1C`, the figure is 0%.
As for `Cn1c(=O)c2nc(Cl)n(Cc3ccc(Cl)cc3Cl)c2n(C)c1=O`, the figure is 6%.
For the compound `Cn1nc(-c2ccc(C(=O)N3CCN(c4ccccc4)CC3)cc2)c2ccccc2c1=O`, the inhibition was 0%.
The same measure for `O=C(COC(=O)c1ccc(S(=O)(=O)Nc2ccccc2)cc1)NCCN1C(=O)CSC1=O`: 0%; for `CCc1c(C)nc(N)n2c(SCC(=O)N3CCCc4ccccc43)nnc12`: 2%; for `CCOC(=O)N1CCN(C(=O)c2ccc3c(=O)n(CCc4ccccc4)c(=O)[nH]c3c2)CC1`: 0%.
`COc1ccc(C(=O)Nn2c(SCC(=O)NCC3CCCO3)nc3ccccc3c2=O)cc1` (stereo not given): the inhibition is 2%.
The same measure for `C[C@]12CC[C@H]3[C@@H](CCC4=CC(=O)CC[C@@]43C)[C@@H]1CC[C@@H]2C(=O)CO`: 0%.
The same measure for `O=C(CNS(=O)(=O)c1ccc(Br)s1)N1CCN(c2ncccn2)CC1`: 0%; for `CC1=C(C(=O)NCc2ccco2)C2(CCC(C)CC2)OC1=O` (stereo not given): 4%; for `COc1ccc(-c2cc(C(F)(F)F)nc(N3CCN(c4ccc(F)cc4)CC3)n2)cc1OC`: 0%.
In the case of `O=C(CSc1nnc2ccccn12)NCCN1C(=O)CSC1=O`, the inhibition was 0%.
As for `Cc1nc(C)c(C(=O)C2=C(O)C(=O)N(CCCn3ccnc3)C2c2ccccc2)s1` (stereo not given), the figure is 1%.
Turning to `CCCSCCCNC(=O)Cn1cc2c(n1)CCC(C)C2` (stereo not given), the inhibition was 2%.
As for `COc1ccc(-c2nnc(SCC(=O)NC(C)c3ccccc3)o2)cc1` (stereo not given), the inhibition is 0%.
Take `CCOc1ccc(NC(=O)COC(=O)Cn2cnnn2)cc1OCC`: the inhibition was 0%.
As for `CCCOC(=O)c1[nH]c2c(c1C)C(=O)CC(c1ccc(OC)c(OC)c1)C2` (stereo not given), the figure is 0%; as for `CC1CCCCC1NC(=O)CN1CCN(Cc2ccccc2Cl)C1=O` (stereo not given), 0%; as for `COc1ccc(C2C(C(C)=O)=C(O)C(=O)N2C)c(OC)c1` (stereo not given), 0%.
As for `Cc1c(C(=O)NCc2ccccc2)oc2c1C(=O)CCC2`, the figure is 0%.
Regarding `Cc1cc(C(=O)Nc2nnc(C(F)(F)F)s2)no1`, the inhibition was 0%.
For `O=C(OCC(=O)c1c[nH]c2ccccc12)C1=COCCO1`, the inhibition was 0%.
As for `C/C(N)=C(/C#N)C(=O)CSc1nnc(Nc2c(C)cccc2C)s1`, the figure is 9%.
As for `COc1cc(C(=O)Nc2ccc(-n3cnnn3)c(C)c2)cc(OC)c1OC`, the figure is 0%; as for `O=C1c2cccnc2C(=O)N1c1cccc(-c2nc3ccccc3o2)c1`, 3%; as for `c1n[nH]c(SCCCCSc2ncn[nH]2)n1`, 6%.
The same measure for `CC(=O)[C@H]1[C@H](C#N)C[C@H]2[C@@H]3CC=C4C[C@@H](O)CC[C@]4(C)[C@H]3CC[C@@]21C`: 0%; for `COc1ccc2c(C(=O)CN(C)C3CCCCC3)c[nH]c2c1`: 0%.
With `O=C(c1cc2nc(-c3ccco3)cc(C(F)(F)F)n2n1)N1CCN(c2ccccn2)CC1`, the inhibition was 6%.
The same measure for `Cc1cc(NC(=O)c2cc3ccccc3o2)cc(C)c1OCC(=O)N1CCOCC1`: 0%; for `Nc1cc(C(=O)O)ccc1Nc1ccccc1`: 0%.
As for `O=C1CC(N2CCOCC2)C(=O)N1c1ccccc1Cl` (stereo not given), the inhibition is 1%.
The same measure for `Cc1ccc(CCNC(=O)C2CCCN2S(=O)(=O)c2ccc3c(c2)CCC(=O)N3)cc1` (stereo not given): 6%; for `COc1ccc(C)cc1NC(=O)COCC(=O)O`: 0%.
With `CN1C(=O)CC(C(=O)Nc2ccc(F)cc2)SC1=Nc1ccc2c(c1)OCO2` (stereo not given), the inhibition was 0%.
The same measure for `O=C(Nc1ccc2snnc2c1)N1CCSCC1`: 0%; for `O=C(CN(c1ccc(F)cc1)S(=O)(=O)c1ccc2c(c1)OCCO2)Nc1ccc2c(c1)OCO2`: 3%.

The record behind these values is PubChem BioAssay.
